Source: ChEMBL document CHEMBL3988442, “University of Dundee, Small-Polar-MMV Screening Library” (2021)
Where “and” joins values, the source holds several entries; their conditions need not be identical. Equal entries are not always repeated. Out of some 34,000 compounds screened, about 290 (0.85%) showed an effect of 50% or more. The sample holds strong results, similar compounds and a random draw of the others, so the mix is not that of the screen.

Test system: Plasmodium falciparum
Experiment: Plasmodium falciparum sporozoite viability assay
Assay type: functional, organism-based
Design: scale not given: in the data most compounds retested in dose-response had high values

| SMILES | Percent Effect [%] | Percent Effect (10 mM as filed; unlikely as a test dose) |
| --- | --- | --- |
| Cl.O=S1(=O)CCC(NCCn2cncc2-c2ccc3c(c2)CCCO3)C1 (centres undefined) | -8.887 |  |
| c1ccc2oc(CN3CCCC3Cn3cncn3)nc2c1 (centres undefined) | 3.888 |  |
| Cc1nccc(-c2cccc(-c3ccn(CC4CCNC4)n3)c2)n1 (centres undefined) |  | -3.675% and -28.15% and -23.4% |
| Cc1noc(C)c1C(=O)N1C[C@@H]2CN(Cc3cccnc3)CCO[C@@H]2C1 | -15.82 |  |
| O=C(NCC1CCCCC1)NC1CCCc2c1cnn2CCO (centres undefined) |  | 38.6% and 33.33% and 56.01% |
| NC(=O)c1cc(C2CCCN(C(=O)CCc3ccncc3)C2)n[nH]1 (centres undefined) | -0.3069 |  |
| COc1ccc2cc(C3CN(C(=O)CN4CCCC4)CCO3)ccc2c1 (centres undefined) |  | 56.27% and 53.19% and 50.16% |
| O=C(CCn1ccnc1)N1CCC(c2nnc(-c3ccccn3)o2)CC1 | 18.74 |  |
| CC(=O)N1N=C(c2ccccc2)OC1C(=O)NCCc1ccc(C)cc1 (centres undefined) | -14.76 |  |
| O=C(C1CCOCC1)N1CCc2ncc(CN3CCCCC3)n2CC1 | -3.866 |  |
| CN(C)CCNC(=O)c1cc(-c2cnc(N(C)C)nc2)cn1CC1CC1 | 2.417 |  |
| COc1ccc2c(c1)c(-c1nc(N(C)C)ncc1CN)cn2C | 23.78 |  |
| CC(=O)Nc1nc(C(=O)N2CCC(Nc3cccnn3)CC2)cs1 | -14.59 |  |
| Cc1cccc(NC(=O)c2cncc(C3CCNCC3)n2)n1 | 3.261 |  |
| CNc1ccc(C2CN(c3cc(C)nc(N)n3)CCO2)nc1 (centres undefined) | 20.28 |  |
| CCn1cc(NC(=O)NCC(c2ccc(OC)cc2)N(C)C)cn1 (centres undefined) |  | 43.93% and 35.12% and 56.29% |
| COc1c(CNCc2ccc3c(c2)OCCO3)c(C(C)C)nn1C | 14.99 |  |
| Cl.Clc1ccc(-c2ccc(C3CNCCO3)nc2)cc1 (centres undefined) |  | 88.25% and 80.55% and 85.69% |
| Cc1cccc2sc(NC(=O)CN3CCC(C)CC3)nc12 |  | 5.902% and -3.165% |
| O=C(Cc1ccc2c(c1)CCO2)N1CCCC(n2cccn2)C1 (centres undefined) |  | -20.29% and -14.82% and -23.46% |
| Cc1nccn1CC1CCCN1S(=O)(=O)Cc1ccc(F)cc1 (centres undefined) | 5.478 |  |
| CC(=O)N[C@H]1CCO[C@@H](c2cccc(NC(=O)c3cccc(F)c3)c2)C1 |  | 55.02% and 42.93% and 54.57% |

| SMILES | Percent Effect [%] | Percent Effect (10 mM as filed; unlikely as a test dose) |
| --- | --- | --- |
| CNC(=O)c1ccc(C2CN(C(=O)COC)CCO2)nc1 (centres undefined) | -16.96 |  |
| CNc1nc2c(s1)C(=O)CN(C(=O)[C@@H](N)Cc1cccc(OC)c1)C2 | -10.92 |  |
| Cc1cc(C)n(C2CN(CC(=O)N(C)Cc3ccc(C)o3)C2)n1 | -8.906 |  |
| Cc1nc2ccccc2nc1CN1CCc2c(nc(C3CC3)n2C)C1 |  | -9.933% and -2.839% |
| c1ccc(Oc2ccc(CNCC3CNc4ccnn4C3)cn2)cc1 (centres undefined) | -2.407 |  |
| Cc1cccc(NC(=O)c2cnc(C3CCCNC3)cn2)n1 (centres undefined) |  | 4.473% and -18.26% and -18.86% |
| Cc1cc(CN2CCCC(c3cc(C(F)(F)F)[nH]n3)C2)no1 (centres undefined) | 9.793 |  |
| Cc1nn(C)c(C)c1C1CCCN1c1ncnc2sccc12 (centres undefined) | -0.7353 |  |
| Cc1nccn1C1CCCN(C(=O)CCCNc2ncccn2)C1 (centres undefined) | 3.922 |  |
| CC(C)N1c2sc(-c3ccsc3)nc2CC1C(=O)NC1CCCC1 (centres undefined) |  | 80.44% and 80.12% |
| CC(NC(=O)CCCc1nc(C(C)(C)C)no1)c1ccccn1 (centres undefined) | 4.866 |  |
| CCN(CC)CCCNCc1cc2cc(C)cc(C)c2[nH]c1=O | 11.75 |  |
| Clc1ccc(OCCCN2CCN(c3cnccn3)CC2)cc1 | -11.56 |  |
| COCCNC(=O)Cn1ccc2cccc(OC)c21 |  | 24.03% and 24.86% |
| Cc1cccc(CN2CCC(c3csc4nccn34)CC2)n1.O=CO | 3.885 |  |
| CCc1ccc(CN2CCCCC2c2n[nH]cc2-c2cc(C)no2)cc1.Cl (centres undefined) |  | 63.83% and 48.62% and 58.14% |
| Cc1cnn(CC2CN(Cc3nc4ccccc4nc3C)CCO2)c1 (centres undefined) | -7.63 |  |
| NC(=O)Cn1c(CO)cnc1SCC(=O)NCc1ccccc1Cl |  | -15.15% and -22% |
| Cc1nc[nH]c1CN1CCCN(c2nc3ccccc3s2)CC1 |  | 2.478% and -18.14% |
| CNc1cc(C)nc(C2CN(Cc3ccc(Cl)cn3)CCO2)c1 (centres undefined) | 20.7 |  |
| CN1C[C@@H](C(=O)N2CCOCC2)[C@@]2(CCc3ccccc3C(=O)N2)C1 | -1.963 |  |
| Cc1cc(C)n(C(=O)Cn2nc(C)c(I)c2C)n1 | -1.053 |  |
